Measured values from PubChem BioAssay AID411 (National Center for Advancing Translational Sciences (NCATS), 2006).
Hit rate of the full screen: of about 72,000 compounds, about 1,600 (2.2%) were called active. Where a call stands in place of a potency, no number is given. The sample holds actives, similar compounds and a random draw of the others, so the mix is not that of the screen. Values without a mark were called inactive. Calls come from the whole dose curve; as a rule, active = well fitted inhibition curve with a large enough effect; inconclusive = small, poorly fitted or top-dose-only effect; inactive = flat fitted curve, though single readings scatter.
Note: nearly all actives have a fitted effect of over 40% in size.
Potency is the fitted concentration of half-maximal effect.

The compounds below were run against Luciferin 4-monooxygenase (Photinus pyralis) (UniProt P08659) (assay: qHTS Assay for Inhibitors of Firefly Luciferase). Conditions: purified firefly luciferase, luminescence, 8 min; series mostly up to 57.1 µM.
Sequence of Luciferin 4-monooxygenase (Photinus pyralis) (P08659 whole entry, looked up): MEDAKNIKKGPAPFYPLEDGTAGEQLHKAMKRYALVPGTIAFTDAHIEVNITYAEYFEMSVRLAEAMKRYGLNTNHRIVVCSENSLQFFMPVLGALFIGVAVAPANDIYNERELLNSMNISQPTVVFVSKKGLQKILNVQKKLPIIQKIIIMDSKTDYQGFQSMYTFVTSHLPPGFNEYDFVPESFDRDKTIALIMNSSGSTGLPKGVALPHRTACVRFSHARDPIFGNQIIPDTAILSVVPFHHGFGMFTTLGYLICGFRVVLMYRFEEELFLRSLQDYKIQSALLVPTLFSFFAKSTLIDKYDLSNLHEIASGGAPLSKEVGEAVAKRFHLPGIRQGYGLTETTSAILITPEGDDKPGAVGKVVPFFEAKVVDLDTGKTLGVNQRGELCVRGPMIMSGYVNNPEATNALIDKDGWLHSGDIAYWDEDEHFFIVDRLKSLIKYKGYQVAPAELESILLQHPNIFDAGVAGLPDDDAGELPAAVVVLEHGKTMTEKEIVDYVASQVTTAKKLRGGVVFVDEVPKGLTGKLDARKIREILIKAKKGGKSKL
Outline: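 Substrate buffer containing 10 uM ATP (pH 7.2 imidazole, Mg2+, KCl, detergent, BSA) is dispensed, compound pinned in, then luciferase/luciferin detector mix added. After 8 min at ambient temperature, light output is measured.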
In the case of `Cc1ccc2cc3cc(C(=O)N4CCCCCC4)oc3nc2c1`, the Potency is reported as 7.94 µM (active). `Cc1ccc2oc(=O)c3cnn(CC(=O)N4CCCCCC4)c3c2c1` was tested, and the Potency was “inactive”. In the case of `Cc1ccc(C(=O)N2CCCCCC2)cc1Br`, the Potency is reported as “inactive”. `CC1CCCN(c2ccc(C(=O)NCCc3ccccc3)cn2)C1` (configuration not stated) was tested, and the Potency was 15.8 µM (active). With `O=C(O)C1CC=CCC1C(=O)NCCc1ccccc1` (configuration not stated) the Potency was “inactive”. For `O=C(NCCCNCc1ccccc1)c1ccc(/C=N/O)nc1`, the Potency was “inactive”. In the case of `CN(C)CCCNc1c2c(c(C#N)c3nc4ccccc4n13)CCC2`, the Potency is reported as “inactive”. In the case of `CCOC(=O)C1=C(C)NC(=O)N(C(C)=O)C1c1ccc(Cl)cc1` (configuration not stated), the Potency is reported as “inactive”. In the case of `CCn1c(SCC(=O)Nc2nc3ccc(OC)cc3s2)nnc1-c1ccoc1C`, the Potency is reported as “inactive”. `C=CCn1c(C)cc(C(=O)CN2C(=O)c3ccccc3C2=O)c1C` was tested, and the Potency was 3.98 µM (active). `O=C(Oc1ccccc1)c1ccc2nccnc2c1` was tested, and the Potency was “inactive”. `COc1ccc(C(=O)Nc2ccc3c(c2)OCO3)cc1OC` was tested, and the Potency was 12.6 µM (active). In the case of `Cc1nc2ccc(NC(=O)N3CCC(c4ccccc4)C3)cc2nc1C` (configuration not stated), the Potency is reported as “inactive”. In the case of `COc1ccc(OC)c(N=Cc2c(O)[nH]c3ccccc23)c1`, the Potency is reported as “inactive”. In the case of `O=C(NCc1cn2ccsc2n1)Nc1ccc(Cl)cc1`, the Potency is reported as “inactive”. `Cn1c(=O)c(-c2ccccc2)nc2cnc(N3CCNCC3)nc21` gave an activity change, negative = inhibition of -0.109% [at 11.4 µM]. `Cc1ccc(S(=O)(=O)NCc2cn3ccsc3n2)c(C)c1` was tested, and the Potency was “inactive”. For `COC(=O)c1[nH]c2ccccc2c1NS(=O)(=O)c1ccc(OC)cc1OC`, the Potency was “inactive”. With `CCOc1ccc(NCCC(=O)c2ccc3c(c2)OCO3)cc1` the Potency was “inactive”. In the case of `O=C(c1cc(-c2cccc(O)c2)on1)N1CCc2ccccc2C1`, the Potency is reported as “inactive”. In the case of `COc1ccccc1-c1cc(C(=O)N2CCCCC2)no1`, the Potency is reported as 25.1 µM (active). With `CNC(=O)c1ccc2nc(NC(C)=O)sc2c1` the Potency was “inactive”. In the case of `CCOC(=O)Cc1csc(NC(=O)CSc2nc(C)cc(=O)[nH]2)n1`, the Potency is reported as “inactive”. In the case of `Cc1cc(NC(=O)c2cc(-c3cccs3)on2)nn1Cc1ccc(Cl)cc1`, the Potency is reported as “inactive”. With `COc1ccc(-n2c(C)cc(C(=O)CSc3nnc(-c4cccs4)o3)c2C)cc1` the Potency was “inactive”. `Cc1ccc(NC(=O)CSc2nnc(-c3cnccn3)n2Cc2ccco2)cc1C` was tested, and the Potency was “inactive”. `COc1ccc(-c2cc3n(n2)CCc2nc4ccccc4n2-3)cc1` was tested, and the Potency was “inactive”. With `O=C(C1CCN(S(=O)(=O)Cc2ccccc2)CC1)N1CCCc2ccccc21` the Potency was “inactive”. `CCNC(=O)CCc1nc(-c2ccc(C(C)(C)C)cc2)no1` was tested, and the Potency was 5.01 µM (active). In the case of `C/C(=C\C(=O)c1cccnc1)Nc1ccc(C)c(C)c1`, the Potency is reported as 12.6 µM (active). `CN(c1ccc(C(=O)NCCC2=CCCCC2)cc1)S(C)(=O)=O` was tested, and the Potency was “inactive”. For `Cc1ccc(NC(=O)c2cc(-c3ccc(C)o3)nc3ccccc23)nc1`, the Potency was 12.6 µM (active). `NC(=O)c1ccccc1NC(=O)c1ccccc1F` was tested, and the Potency was “inactive”. With `CN(C(=O)COc1ccccc1)c1nnc(-c2ccncc2)s1` the Potency was “inactive”. `COc1ccc2nc(N3CCCC(O)C3)c(C#N)cc2c1` (configuration not stated) was tested, and the Potency was 12.6 µM (active). `O=C(Oc1ccc(-c2nc(-c3ccccn3)no2)cc1)c1ccccc1` was tested, and the Potency was 2.51 µM (active). For `COc1ccc(N=Cc2c(O)[nH]c3ccccc23)cc1OC`, the Potency was 15.8 µM (active). For `Cc1nn(Cc2ccccc2)c(Cl)c1C(=O)OC1CCOC1=O` (configuration not stated), the Potency was “inactive”. With `CN(C(=O)c1ccno1)c1nnc(-c2cccnc2)s1` the Potency was “inactive”. With `COCCNc1ncnc2ccc(-c3cccnc3)cc12` the activity change, negative = inhibition was -1.48% [at 2.29 µM]. `O=C(Nc1cccnc1)c1noc2c1CCCCC2` was tested, and the Potency was 12.6 µM (active). With `CCOC(=O)Cc1csc(NC(=O)Nc2ccccc2)n1` the Potency was 12.6 µM (active). In the case of `O=C(O)c1ccc(NC(=O)c2cccs2)cc1`, the Potency is reported as “inactive”. `O=C1CCCC2=C1C(c1cccs1)n1nc(SCc3ccccc3)nc1N2` (configuration not stated) was tested, and the Potency was “inactive”. With `CC(C)c1ccc(-c2nn[nH]n2)cc1` the Potency was 15.8 µM (active). For `COc1ccc(-c2nnc(SCC(=O)c3cccs3)o2)c(OC)c1`, the Potency was 12.6 µM (active). `Cc1ccnc(N2CCC(C(=O)NC3CCCCCC3)CC2)n1` was tested, and the Potency was “inactive”. `OCCCNCc1ccccn1` showed an activity change, negative = inhibition of 3.67% [at 11.4 µM]. With `COC(=O)c1ccc(NC(=O)C(C)N2C(=O)c3ccccc3C2=O)cc1` (configuration not stated) the Potency was “inactive”. `Cc1ccc(C(=O)CSc2nc3ccccc3c(=O)n2N)o1` was tested, and the Potency was “inactive”. For `CC(=O)N1CCN(C(=O)c2cccc(S(=O)(=O)Nc3ccc(C)cc3)c2)CC1`, the Potency was “inactive”. In the case of `CCCOC(=O)Nc1ccccc1C(N)=O`, the Potency is reported as “inactive”. `Cc1cc(C)c2c(n1)nn1c(N3CCOCC3)cc(C)nc21` was tested, and the Potency was “inactive”. In the case of `COc1ccc(-c2cn3ccsc3n2)cc1`, the Potency is reported as 3.98 µM (active). With `COc1ccc(OC)c(C(=O)CSc2nnc(-c3cccs3)o2)c1` the Potency was “inactive”. In the case of `CCOC(=O)NCc1ccc2c(c1)OCO2`, the Potency is reported as “inactive”. With `COc1cccc(OCC(=O)Nc2ccccc2C(N)=O)c1` the Potency was 6.31 µM (active). For `CCOC(=O)c1c(C)[nH]c(C(=O)COc2ccc3c(c2)OCO3)c1C`, the Potency was “inactive”. With `O=C(OC1CCOC1=O)c1ccc(-c2nc3ccccc3s2)s1` (configuration not stated) the Potency was 2.51 µM (active). For `CCN(CC)S(=O)(=O)c1cc(C(=O)Nc2ccccn2)ccc1C`, the Potency was 15.8 µM (active). With `Cc1nc2ccccc2c(=O)n1CCCn1ccnc1` the Potency was “inactive”. With `N#CCCN(CCC#N)c1nnc(-c2ccccc2)s1` the Potency was “inactive”. With `CCOC(=O)c1[nH]c2ccc(OC)cc2c1NC(=O)N1CCOCC1` the Potency was “inactive”. In the case of `C(=C\c1ccccc1)/CSc1nnc(-c2cccnc2)n1Cc1ccco1`, the Potency is reported as “inactive”. With `CC(C)CCNC(=O)C(C)N(C(=O)Cn1nnc(-c2ccc(F)cc2)n1)C1CCCC1` (configuration not stated) the Potency was “inactive”. With `CCOC(=O)c1cc2cc(-c3c(C(=O)OCC)oc4cc(O)cc(O)c4c3=O)ccc2o1` the Potency was “inactive”. `O=S(=O)(c1ccc(Sc2nnc3ccccn23)nc1)N1CCOCC1` was tested, and the Potency was “inactive”. With `O=C(Nc1ncccn1)c1cccs1` the Potency was “inactive”. For `O=C(c1cccs1)N1CCC(c2nc3ccccc3s2)CC1`, the Potency was “inactive”. `C=CCn1c(SCn2nnc3ccccc3c2=O)nnc1-c1ccc(Cl)cc1` was tested, and the Potency was “inactive”. For `Cc1cc(=O)oc(C)c1C(=O)Nc1cnc2ccccc2c1`, the Potency was “inactive”. Work on `O=C(c1csnn1)N1CCC[C@@]2(CCN(c3cccc(-c4ccccc4)c3)C2)C1` yielded an activity change, negative = inhibition of 0.28% [at 11.4 µM]. In the case of `CC(C)c1nc(-c2ccccn2)no1`, the Potency is reported as “inactive”. In the case of `Fc1ccc2nc(N3CCCCC3)sc2c1`, the Potency is reported as 25.1 µM (active). In the case of `O=C(c1ccco1)N1CCC2(CC1)CN(c1ncccn1)C2`, the activity change, negative = inhibition is reported as -0.795% [at 11.4 µM]. With `COc1ccccc1N1CCN(C(=O)c2cc(-c3ccc(Br)cc3)on2)CC1` the Potency was “inactive”. With `O=S(=O)(NCCNS(=O)(=O)c1ccccc1)c1ccccc1` the Potency was “inactive”. `Cn1cccc1Cc1nnc(SCC(=O)NCc2ccc3c(c2)OCO3)n1CCc1ccccc1` was tested, and the Potency was “inactive”. With `c1coc(-c2nc3nc4ccccc4n3nc2-c2ccco2)c1` the Potency was “inactive”. `CN(c1nc2ccccc2n2c(-c3ccco3)nnc12)S(=O)(=O)c1ccccc1` was tested, and the Potency was “inactive”. In the case of `Brc1cccc(-c2nnc3n2CCC3)c1`, the Potency is reported as “inactive”. In the case of `O=S1(=O)CCN2C(=N1)SC1=C2CCN(Cc2ccccc2)C1`, the Potency is reported as “inactive”. With `CCN(CC)C(=O)CCC(=O)Nc1ccc(C(=O)OC)cc1` the Potency was “inactive”. `COCCCNC(=O)CSc1nc2ccc(N3CCOCC3)cc2c(=O)n1CCc1ccccc1` was tested, and the Potency was “inactive”. For `CCOC(=O)Cc1csc(NC(=O)C(C)(C)C)n1`, the Potency was “inactive”. In the case of `CCOC(=O)C1CCCCN1Cc1ccc(OC)c(OC)c1OC` (configuration not stated), the Potency is reported as “inactive”. For `O=C(c1cc(-c2ccccc2O)on1)N1CCCC1`, the Potency was “inactive”. `COc1ccc(OCC(=O)OCCN(C)C)cc1` was tested, and the Potency was “inactive”. For `COc1ccc(C2CC(c3ccccc3)Nc3ncnn32)cc1` (configuration not stated), the Potency was “inactive”. With `CCCCSc1nnc(-c2ccc(C)cc2)o1` the Potency was 15.8 µM (active). With `CC(=O)N1CCC2(CCCN(Cc3ccc(C#N)cc3)C2)CC1` the activity change, negative = inhibition was 0.0675% [at 11.4 µM]. For `CCOC(=O)CCc1c(C)c(C#N)c2[nH]c3ccccc3n2c1=O`, the activity change, negative = inhibition was -1.12% [at 25.5 µM].
